# The supplement of paper PMC10849652
# Targets with a hit are over-represented here; the source holds about 8,800 in all. About 0.5% of all pairs of compound and target were hits. Values without a mark were called inactive.
# Tests used:
# Experiment in all cases: log2 fold change, soluble protein after heating vs DMSO (PISA); higher = thermal stabilisation; K562 lysate, 10 uM; active = over 0.2 and 3.5 SD of the protein, either way, in both replicates (recomputed)
# [1] = compound: NCC(=O)Nc1ccc(-n2nc(C(F)(F)F)cc2-c2ccc3c(ccc4ccccc43)c2)cc1
# Outline: (§1)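 Following dounce homogenisation of K562 pellets in PBS pH 7.4 with 1 mM MgCl2, crude extract at 1 mg/mL protein was incubated for 30 min with 10 μM compound. Aliquots were then heated for 3 min over 48°C-58°C and pooled, NP-40 was added to 0.5% at 4°C, and soluble protein was recovered as the supernatant at 21,000xg for 90 min. Channel-sum-equalised TMTpro 16plex LC-MS/MS quantified this protein. Each value, from duplicates, is a log-two fold change in thermal stability relative to solvent controls.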
# vorinostat = compound: O=C(CCCCCCC(=O)Nc1ccccc1)NO [vorinostat]
# Outline: as §1
# silmitasertib = compound: O=C(O)c1ccc2c(c1)nc(Nc1cccc(Cl)c1)c1ccncc12 [silmitasertib]
# Outline: as §1
# [2] = compound: O=C1NC(=O)C(c2cnc3ccccn23)=C1c1cn2c3c(cc(F)cc13)CN(C(=O)N1CCCCC1)CC2
# Outline: as §1
# entospletinib = compound: c1cn2cc(-c3ccc4cn[nH]c4c3)nc(Nc3ccc(N4CCOCC4)cc3)c2n1 [entospletinib]
# Outline: as §1
# Chain of UniProt P62316 (P62316 whole entry, looked up): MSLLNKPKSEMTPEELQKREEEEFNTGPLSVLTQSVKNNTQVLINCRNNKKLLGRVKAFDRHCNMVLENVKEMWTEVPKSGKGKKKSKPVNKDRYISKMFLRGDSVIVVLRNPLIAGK
# Chain of UniProt Q9UJZ1 (Q9UJZ1 whole entry, looked up): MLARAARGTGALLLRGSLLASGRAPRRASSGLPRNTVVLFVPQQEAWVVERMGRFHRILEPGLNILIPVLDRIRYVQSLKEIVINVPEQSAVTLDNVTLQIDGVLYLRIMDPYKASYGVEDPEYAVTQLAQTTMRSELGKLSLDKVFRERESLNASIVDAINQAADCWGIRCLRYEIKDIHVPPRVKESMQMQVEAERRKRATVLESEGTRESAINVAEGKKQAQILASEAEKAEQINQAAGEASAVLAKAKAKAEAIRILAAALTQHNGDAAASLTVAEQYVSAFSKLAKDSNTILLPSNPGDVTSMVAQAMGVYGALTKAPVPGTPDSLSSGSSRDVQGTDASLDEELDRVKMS
# Chain of UniProt P62306 (P62306 whole entry, looked up): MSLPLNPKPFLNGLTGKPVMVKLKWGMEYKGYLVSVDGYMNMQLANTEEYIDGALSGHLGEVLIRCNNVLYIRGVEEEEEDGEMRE
# Chain of UniProt Q01130 (Q01130 whole entry, looked up): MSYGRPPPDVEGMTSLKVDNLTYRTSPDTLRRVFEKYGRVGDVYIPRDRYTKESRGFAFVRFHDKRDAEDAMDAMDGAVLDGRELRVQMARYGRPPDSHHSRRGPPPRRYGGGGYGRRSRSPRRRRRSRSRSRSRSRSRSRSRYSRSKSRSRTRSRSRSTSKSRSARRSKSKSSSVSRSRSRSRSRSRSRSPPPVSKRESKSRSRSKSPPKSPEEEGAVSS
# Chain of UniProt Q9NTJ3 (Q9NTJ3 whole entry, looked up): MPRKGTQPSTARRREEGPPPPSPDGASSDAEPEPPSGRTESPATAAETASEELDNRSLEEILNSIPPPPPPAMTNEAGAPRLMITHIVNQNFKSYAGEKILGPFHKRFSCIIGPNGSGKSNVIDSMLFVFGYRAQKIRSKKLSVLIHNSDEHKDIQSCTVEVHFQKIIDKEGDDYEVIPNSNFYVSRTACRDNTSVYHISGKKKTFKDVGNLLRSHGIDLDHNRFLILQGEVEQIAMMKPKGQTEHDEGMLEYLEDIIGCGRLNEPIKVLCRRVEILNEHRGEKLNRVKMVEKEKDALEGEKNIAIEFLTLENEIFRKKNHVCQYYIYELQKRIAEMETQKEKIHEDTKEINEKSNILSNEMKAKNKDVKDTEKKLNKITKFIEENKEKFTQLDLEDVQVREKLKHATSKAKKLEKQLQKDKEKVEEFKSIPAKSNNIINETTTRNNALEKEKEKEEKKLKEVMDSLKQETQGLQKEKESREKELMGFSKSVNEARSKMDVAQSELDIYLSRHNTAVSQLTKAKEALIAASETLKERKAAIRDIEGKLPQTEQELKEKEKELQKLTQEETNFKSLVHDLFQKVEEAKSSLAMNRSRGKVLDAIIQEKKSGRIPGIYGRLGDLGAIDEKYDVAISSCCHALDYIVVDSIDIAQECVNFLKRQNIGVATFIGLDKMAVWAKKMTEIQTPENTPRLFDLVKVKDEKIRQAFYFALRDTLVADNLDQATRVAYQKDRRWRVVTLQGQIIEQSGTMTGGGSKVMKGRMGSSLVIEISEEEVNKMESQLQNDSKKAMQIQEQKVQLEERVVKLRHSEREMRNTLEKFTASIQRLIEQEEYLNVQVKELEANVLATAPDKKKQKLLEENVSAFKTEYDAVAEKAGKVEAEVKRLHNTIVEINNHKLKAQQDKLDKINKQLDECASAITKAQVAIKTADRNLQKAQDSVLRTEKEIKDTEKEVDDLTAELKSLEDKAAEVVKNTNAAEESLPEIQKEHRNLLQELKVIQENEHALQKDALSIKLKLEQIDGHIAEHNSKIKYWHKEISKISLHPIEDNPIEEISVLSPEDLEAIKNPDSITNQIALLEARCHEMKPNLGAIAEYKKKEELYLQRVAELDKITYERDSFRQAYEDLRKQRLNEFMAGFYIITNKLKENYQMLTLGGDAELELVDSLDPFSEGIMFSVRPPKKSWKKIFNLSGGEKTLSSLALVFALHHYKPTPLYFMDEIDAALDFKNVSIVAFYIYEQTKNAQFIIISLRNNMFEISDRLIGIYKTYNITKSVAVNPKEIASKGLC
# Chain of UniProt Q9H7B4 (Q9H7B4 whole entry, looked up): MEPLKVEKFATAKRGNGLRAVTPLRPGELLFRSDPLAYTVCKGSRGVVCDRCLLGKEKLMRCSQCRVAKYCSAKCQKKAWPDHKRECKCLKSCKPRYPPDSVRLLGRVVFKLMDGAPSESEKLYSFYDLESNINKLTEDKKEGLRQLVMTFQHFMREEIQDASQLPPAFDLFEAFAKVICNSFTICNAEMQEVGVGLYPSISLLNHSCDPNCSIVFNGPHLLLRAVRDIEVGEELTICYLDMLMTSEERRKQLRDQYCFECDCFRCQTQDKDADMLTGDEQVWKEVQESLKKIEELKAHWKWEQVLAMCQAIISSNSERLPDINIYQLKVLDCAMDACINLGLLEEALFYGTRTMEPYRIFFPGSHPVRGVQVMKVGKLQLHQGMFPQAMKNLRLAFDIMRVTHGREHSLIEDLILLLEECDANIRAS
# Chain of UniProt Q13586 (Q13586 whole entry, looked up): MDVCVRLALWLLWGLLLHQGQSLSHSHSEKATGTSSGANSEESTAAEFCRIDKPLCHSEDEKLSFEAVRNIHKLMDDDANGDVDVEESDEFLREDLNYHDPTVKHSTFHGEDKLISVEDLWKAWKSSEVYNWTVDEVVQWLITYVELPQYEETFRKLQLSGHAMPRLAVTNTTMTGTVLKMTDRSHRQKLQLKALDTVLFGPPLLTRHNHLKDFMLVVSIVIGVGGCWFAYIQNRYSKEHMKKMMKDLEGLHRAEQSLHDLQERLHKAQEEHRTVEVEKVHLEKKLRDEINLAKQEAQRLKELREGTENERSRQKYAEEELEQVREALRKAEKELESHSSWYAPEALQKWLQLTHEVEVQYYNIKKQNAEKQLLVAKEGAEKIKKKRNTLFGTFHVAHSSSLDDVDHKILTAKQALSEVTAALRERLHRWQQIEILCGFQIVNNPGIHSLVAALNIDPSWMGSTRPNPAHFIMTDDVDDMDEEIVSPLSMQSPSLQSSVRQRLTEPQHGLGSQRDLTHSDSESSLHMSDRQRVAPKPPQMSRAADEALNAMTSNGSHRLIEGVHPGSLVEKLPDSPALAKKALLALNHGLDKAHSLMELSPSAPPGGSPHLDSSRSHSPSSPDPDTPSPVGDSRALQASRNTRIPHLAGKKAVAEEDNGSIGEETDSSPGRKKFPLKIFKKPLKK
# Chain of UniProt Q8WU79 (Q8WU79 whole entry, looked up): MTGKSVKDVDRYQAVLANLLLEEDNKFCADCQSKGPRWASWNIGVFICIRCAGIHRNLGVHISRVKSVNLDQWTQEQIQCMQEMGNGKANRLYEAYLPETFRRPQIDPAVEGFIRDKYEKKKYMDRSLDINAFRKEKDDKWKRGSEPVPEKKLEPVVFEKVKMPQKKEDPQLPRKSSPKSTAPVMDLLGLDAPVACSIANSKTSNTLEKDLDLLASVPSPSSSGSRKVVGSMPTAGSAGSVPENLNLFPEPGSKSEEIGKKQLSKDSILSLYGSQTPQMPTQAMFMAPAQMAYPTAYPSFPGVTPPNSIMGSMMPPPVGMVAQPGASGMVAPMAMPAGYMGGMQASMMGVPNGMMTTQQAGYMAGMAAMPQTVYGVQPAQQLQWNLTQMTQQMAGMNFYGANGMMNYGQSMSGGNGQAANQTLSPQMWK
# Chain of UniProt P61011 (P61011 whole entry, looked up): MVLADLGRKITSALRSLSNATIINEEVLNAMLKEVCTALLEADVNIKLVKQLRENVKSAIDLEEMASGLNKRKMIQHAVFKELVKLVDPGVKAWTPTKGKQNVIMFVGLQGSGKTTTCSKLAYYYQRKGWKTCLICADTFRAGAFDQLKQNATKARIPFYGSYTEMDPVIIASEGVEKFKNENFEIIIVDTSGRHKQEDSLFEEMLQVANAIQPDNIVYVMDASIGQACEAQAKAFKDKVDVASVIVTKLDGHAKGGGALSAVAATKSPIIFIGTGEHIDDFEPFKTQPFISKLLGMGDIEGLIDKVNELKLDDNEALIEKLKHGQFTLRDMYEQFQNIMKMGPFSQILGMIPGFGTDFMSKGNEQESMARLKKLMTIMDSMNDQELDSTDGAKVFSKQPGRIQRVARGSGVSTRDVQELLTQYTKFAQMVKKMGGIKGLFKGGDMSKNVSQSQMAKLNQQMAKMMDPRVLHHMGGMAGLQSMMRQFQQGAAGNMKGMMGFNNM
# Chain of UniProt Q9BXS9 (Q9BXS9 whole entry, looked up): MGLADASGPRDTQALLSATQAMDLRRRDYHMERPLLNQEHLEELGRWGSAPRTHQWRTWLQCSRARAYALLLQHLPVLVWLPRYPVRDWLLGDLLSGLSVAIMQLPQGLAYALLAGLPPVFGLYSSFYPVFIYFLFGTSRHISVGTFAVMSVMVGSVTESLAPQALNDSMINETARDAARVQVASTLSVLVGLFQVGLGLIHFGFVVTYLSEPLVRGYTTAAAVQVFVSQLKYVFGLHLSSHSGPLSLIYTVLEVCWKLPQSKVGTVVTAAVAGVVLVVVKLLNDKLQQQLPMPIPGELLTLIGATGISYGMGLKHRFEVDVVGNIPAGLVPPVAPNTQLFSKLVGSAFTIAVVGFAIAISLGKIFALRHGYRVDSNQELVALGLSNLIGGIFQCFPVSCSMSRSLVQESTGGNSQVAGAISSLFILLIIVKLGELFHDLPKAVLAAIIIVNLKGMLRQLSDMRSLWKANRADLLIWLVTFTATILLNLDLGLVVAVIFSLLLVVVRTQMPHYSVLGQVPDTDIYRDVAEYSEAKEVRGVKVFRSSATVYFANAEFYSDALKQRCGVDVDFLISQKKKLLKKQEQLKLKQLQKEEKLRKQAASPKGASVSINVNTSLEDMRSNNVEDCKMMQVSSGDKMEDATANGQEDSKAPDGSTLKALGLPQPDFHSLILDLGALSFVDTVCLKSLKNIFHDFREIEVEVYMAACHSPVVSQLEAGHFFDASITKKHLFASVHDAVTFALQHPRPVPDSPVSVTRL
# Chain of UniProt Q96EX1 (Q96EX1 whole entry, looked up): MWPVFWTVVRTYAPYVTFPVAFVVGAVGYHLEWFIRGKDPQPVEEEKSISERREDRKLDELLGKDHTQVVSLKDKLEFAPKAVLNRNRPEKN
Target,log2 fold change [1],log2 fold change (vorinostat),log2 fold change (silmitasertib),log2 fold change [2],log2 fold change (entospletinib)
TARBP2 (UniProt Q15633),-0.017,-0.519 (active),0.024,-0.03,-0.002
SMAP2 (UniProt Q8WU79),0,-0.032,0.017,-0.04,-0.028
SRSF7 (UniProt Q16629),0.02,0.134,-0.052,-0.014,-0.013
SLC25A36 (UniProt Q96CQ1),-0.172,-0.071,0.001,0.033,0.013
STK38 (UniProt Q15208),0.021,-0.424 (active),0.16,-0.029,0
SLC39A11 (UniProt Q8N1S5),-0.076,0.103,-0.015,0.058,-0.137
SLC27A4 (UniProt Q6P1M0),-0.127,-0.257 (active),0.016,-0.002,0.07
SMIM8 (UniProt Q96KF7),-0.007,0.092,-0.022,-0.029,-0.046
SHKBP1 (UniProt Q8TBC3),-0.031,-0.069,-0.06,0.01,-0.218
SKA1 (UniProt Q96BD8),0.057,-0.586 (active),-0.036,-0.07,-0.021
SNRNP40 (UniProt Q96DI7),0.01,0.233,-0.012,0.022,0.03
SPR (UniProt P35270),-0.037,-0.199,0.308,0.219,0.003
SPATA5 (UniProt Q8NB90),0.005,-0.247,0.048,-0.011,0.013
SF3B6 (UniProt Q9Y3B4),0.018,-0.273 (active),0.026,0.007,-0.015
SSB (UniProt P05455),0.027,0.081,0.01,0.032,0.005
SSBP3 (UniProt Q9BWW4),-0.085,0.061,-0.005,0.088,0.009
SRM (UniProt P19623),0.009,-0.029,0.008,0.052,0.001
SLC26A6 (UniProt Q9BXS9),0.012,0.048,0.03,0.021,-0.111
TANK (UniProt Q92844),0.041,-0.102,0.124,0.071,0.132
SRSF2 (UniProt Q01130),0.023,0.087,-0.017,-0.043,-0.055
SMYD3 (UniProt Q9H7B4),0.044,-0.202 (active),0.029,-0.003,-0.008
SRP54 (UniProt P61011),0.003,-0.241 (active),0.008,0.021,-0.004
SNCA (UniProt P37840),0.069,0.161,-0.235,-0.023,-0.126
STOML2 (UniProt Q9UJZ1),0.03,0.129,-0.021,0.028,0.011
SLC19A1 (UniProt P41440),0.003,0.01,-0.024,-0.054,-0.002
STK24 (UniProt B4DR80),0.023,0.029,-0.014,-0.033,0.001
"SNX6, A0A0A0MRI2",-0.005,-0.325 (active),0.018,0.015,0.003

Target,log2 fold change [1],log2 fold change (vorinostat),log2 fold change (silmitasertib),log2 fold change [2],log2 fold change (entospletinib)
STUB1 (UniProt Q9UNE7),-0.012,-0.33 (active),0.015,0.006,0.019
SMC4 (UniProt Q9NTJ3),0.013,-0.296 (active),0.011,-0.015,0.009
SMARCA4 (UniProt P51532),0.015,-0.246 (active),0.021,-0.028,-0.008
SLC35A3 isoform 2 (UniProt Q9Y2D2),-0.022,0.091,-0.07,0.019,0
SMC3 (UniProt Q9UQE7),-0.023,0.06,-0.009,-0.017,0.012
SLC25A44 (UniProt Q96H78),0.13,0.025,-0.02,-0.056,-0.026
SLC38A10 (UniProt Q9HBR0),-0.034,0.044,-0.013,0.08,0.024
SMIM12 (UniProt Q96EX1),-0.044,0.174,-0.003,-0.025,-0.058
SNRPD2 (UniProt P62316),0,0.147,-0.021,0.015,0.001
SQLE (UniProt Q14534),0.01,0.103,-0.056,-0.042,0.029
SLC25A38 (UniProt Q96DW6),-0.093,0.109,0.129,-0.019,-0.075
SMG5 (UniProt Q9UPR3),0.04,-0.381 (active),-0.024,0.024,-0.023
SP1 (UniProt P08047),0.001,-0.376 (active),-0.045,0.081,-0.006
STN1 (UniProt Q9H668),-0.03,-0.2,-0.111,0.126,0.049
STIM1 (UniProt Q13586),0.026,0.126,-0.01,0.018,-0.025
STK25 (UniProt O00506),-0.024,-0.06,0.051,-0.03,-0.043
SHCBP1 (UniProt Q8NEM2),0.02,-0.37 (active),0.04,-0.009,-0.013
SYK (UniProt P43405),0.135,-0.138,0.053,0.016,-0.079
SPIRE1 (UniProt Q08AE8),0.092,0.15,-0.02,-0.129,0.076
SYNE2 isoform 2 (UniProt Q8WXH0),0.071,0.088,-0.015,0.051,-0.003
SULT1A1 (UniProt P50225),0.077,-0.273 (active),0.036,-0.021,0.071
SNRPF (UniProt P62306),-0.019,-0.014,-0.001,-0.01,-0.016
SH3GL1 (UniProt Q99961),-0.012,-0.245 (active),0,0.009,-0.004
TAF1B (UniProt Q53T94),0.673 (active),–,–,-0.044,-0.026
SSB (UniProt E7ERC4),-0.063,0.012,0.105,-0.11,-0.092
SPA17 (UniProt Q15506),0.049,–,–,0.022,-0.025
SLC41A1 (UniProt Q8IVJ1),–,0.06,-0.063,-0.37 (active),0.007
